We go through 26 compounds from PubChem BioAssay (Tox21).

SMILES strings stand for the structures. Unmarked numbers belong to inactive results. Inconclusive results are not listed. The source made the active and inactive calls. Unless noted, the call rests on the fitted dose curve; in most records, active means well fitted curve in the direction sought with a large enough effect in the repeat runs; inconclusive means weak or mixed curves; inactive means no such curve, though single readings can be large; an effect the other way counts as inactive or inconclusive.

Assay [1] has as its target Thyrotropin receptor (Homo sapiens) (UniProt P16473). The experiment in a line: qHTS assay to identify small molecule agonists of the thyroid stimulating hormone receptor (TSHR) signaling pathway (AID 1224843; calls by dose curve; further: nearly all actives have a fitted effect of over 45% in size). The procedure, abridged: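 HEK293 cells stably bearing the thyrotropin receptor were plated at 800 cells/well and challenged with compound (30 min, RT). Accumulated cAMP was quantified via cAMP-d2 competing for cryptate-tagged antibody.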

Assay [2] in a line: qHTS assay to identify small molecule agonists of H2AX (AID 1224845; active means well fitted activation curve with a large enough effect in the signal ratio in the repeat runs, not every such curve was filed as active; the % refers to the signal ratio). Put shortly: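 Phospho-H2AX Ser139 measured by HTRF (ex 320 nm; em 665 and 620 nm) after 24 hr antibody incubation. Compounds, 15 concentrations, 0.76% DMSO, were applied to CHO-K1 cells for 3hr at 37C before lysis.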
The nature of assay [3]: qHTS assay to identify small molecule agonists of H2AX - cell viability counter screen (AID 1224847; calls by dose curve; further: top concentration of the series differs between compounds; nearly all actives have a fitted effect of over 30% in size). Put shortly:
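Viability of CHO-K1 (wild type) cells after 3 hr compound exposure was measured by CellTiter-Glo luminescence.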

Assay [4] can be described thus: qHTS RealTime-Glo MT Cell Viability Assay in HepG2 cells - 24 hour (AID 1224867). Further: nearly all actives have a fitted effect of over 50% in size. Put shortly: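 Viability was tracked continuously by NanoLuc luminescence from prosubstrate reduced by living HepG2 cells, at successive time points over 40 h of compound exposure. Cells with reagent were preincubated 5 h at 37 °C before compound addition.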
Assay [5] can be described thus: qHTS RealTime-Glo MT Cell Viability Assay in HEK293 cells - 32 hour (AID 1224868). Further: nearly all actives have a fitted effect of over 50% in size. Further: potency means the concentration at half of the fitted maximal effect. Put shortly: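 Viability tracked continuously by luminescence as live cells reduce a prosubstrate for NanoLuc; HEK293 cells preincubated 5 h, compound-treated at 37 C, and read at 0, 8, 16, 24, 32 and 40 h.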
Assay [6] in a line: A CellTox Green Cytotoxicity Assay to monitor cytotoxicity in HEK293 cells - 0 hour (AID 1224869). Further: nearly all actives have a fitted effect of over 50% in size. Further: potency means the concentration at half of the fitted maximal effect. Put shortly: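 Seeding of HEK293 cells together with cytotoxicity dye preceded a 5 h incubation at 37 C/5% CO2. Test compounds in DMSO were then added and fluorescence monitored across 40 h.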
A short description of assay [7]: qHTS assay to identify small molecule agonists of the hypoxia (HIF-1) signaling pathway - cell viability counter screen (AID 1224844; calls by dose curve; further: nearly all actives have a fitted effect of over 50% in size; further: potency means the concentration at half of the fitted maximal effect). Put shortly: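 Multiplexed with the HRE beta-lactamase assay, this viability read used CellTiter-Glo luminescence (30 min, RT) on HRE-bla ME-180 cells treated 17 hrs with compounds in 0.5% dialyzed FBS medium.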
A short description of assay [8]: qHTS assay to identify small molecule agonists of the hypoxia (HIF-1) signaling pathway (AID 1224846; active means well fitted activation curve with a large enough effect in the signal ratio in the repeat runs, not every such curve was filed as active; the % refers to the signal ratio). The procedure, abridged:
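Hypoxia-pathway activation was scored as increased beta-lactamase from an HRE-controlled reporter in ME-180 cells; plated at 2,000 cells per well with 0.5% dialyzed FBS, they were exposed 17 hrs to compounds and then given CCF4-AM.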

Assay [9] is described as follows: qHTS assay to identify small molecule antagonists of the estrogen related receptor (ERR) signaling pathway from Tox21 library (AID 1224848). Further: nearly all actives have a fitted effect of over 50% in size. The procedure, abridged: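 Reading was by luminescence 30 min after ONE-Glo addition. Before that, ERR cells at 2,000 per well had rested 6 h at 37 C/5% CO2 and then received pin-tooled compounds in DMSO for 18 h at 37 C.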

Assay [10] is described as follows: qHTS assay to identify small molecule agonists of the estrogen related receptor (ERR) signaling pathway from Tox21 library (AID 1224849; calls by dose curve; further: nearly all actives have a fitted effect of over 15% in size). The following applies: ERR reporter cell line, ONE-Glo luciferase, 18 h; at 92.4 µM (top of the series) unless noted. The procedure, abridged: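 Six hours post-seeding at 37 C/5% CO2, ERR cells receive DMSO-solubilised compounds; after 18 h at 37 C, ONE-Glo reagent is applied and luminescence recorded.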
On the % scale 0 is the no-effect control and ±100 the full control effect.

Chain of Thyrotropin receptor (Homo sapiens) (P16473 whole entry, looked up): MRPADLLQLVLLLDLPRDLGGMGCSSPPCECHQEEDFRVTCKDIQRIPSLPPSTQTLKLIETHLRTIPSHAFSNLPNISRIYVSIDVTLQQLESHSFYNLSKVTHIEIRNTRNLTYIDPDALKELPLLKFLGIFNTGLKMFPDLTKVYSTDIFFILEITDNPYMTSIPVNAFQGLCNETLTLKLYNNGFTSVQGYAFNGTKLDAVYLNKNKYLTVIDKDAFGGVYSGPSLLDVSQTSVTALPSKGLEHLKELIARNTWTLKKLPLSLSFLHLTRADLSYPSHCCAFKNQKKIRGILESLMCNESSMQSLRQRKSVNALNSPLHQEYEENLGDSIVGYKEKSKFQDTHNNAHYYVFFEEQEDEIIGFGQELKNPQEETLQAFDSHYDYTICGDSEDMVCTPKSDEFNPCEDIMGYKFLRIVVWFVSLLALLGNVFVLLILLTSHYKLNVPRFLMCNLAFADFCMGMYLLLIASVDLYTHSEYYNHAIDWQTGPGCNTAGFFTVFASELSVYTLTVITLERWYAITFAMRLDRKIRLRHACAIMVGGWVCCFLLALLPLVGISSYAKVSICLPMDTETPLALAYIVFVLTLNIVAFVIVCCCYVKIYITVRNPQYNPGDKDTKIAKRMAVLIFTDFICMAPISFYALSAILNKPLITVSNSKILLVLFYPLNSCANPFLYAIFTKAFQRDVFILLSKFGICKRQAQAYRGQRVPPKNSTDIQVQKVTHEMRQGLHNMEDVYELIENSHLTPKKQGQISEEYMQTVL

`CCN1CCN(c2cc3c(cc2F)c(=O)c(C(=O)O)cn3C2CC2)CC1`: the result in [1], in [2] and in [4] was inactive. The Potency result in [3], in assay [5] and in assay [6] was “inactive” throughout.
Turning to `Cc1nccn1CC1CCc2c(c3ccccc3n2C)C1=O` (centres undefined), the compound was classed as inactive in assay [1], in [2] and in assay [4]. For the same compound, the Potency entry in [5] and in assay [6] was “inactive” in each case.
With `CC(=O)OC(C)(C)C`, the Potency result in assay [7], in [3], in assay [9], in assay [5] and in [6] was “inactive” each time. In addition, the outcome in assay [2], in assay [8] and in assay [4] was inactive. Also, the activity change, positive = activation in assay [10] was 0.24%.
With `CCCCCN(CCCCC)C(=O)C(CCC(=O)O)NC(=O)c1ccc(Cl)c(Cl)c1` (centres undefined), the call in [1], in [2] and in [4] was inactive. In addition, the Potency entry in assay [3], in assay [5] and in assay [6] was “inactive” throughout.
For the compound `CNC(=O)c1c(I)c(NC(=O)CCCCC(=O)Nc2c(I)c(C(=O)O)c(I)c(C(=O)NC)c2I)c(I)c(C(=O)O)c1I`, the Potency result in assay [7], in assay [3], in assay [9], in assay [5] and in assay [6] was “inactive” throughout. For the same compound, the result in [2], in assay [8] and in assay [4] was inactive. Moreover, the activity change, positive = activation in [10] was 8.83% [at 42.5 µM].
For the compound `C#CC(C)(O)CC(C)C` (centres undefined), the outcome in assay [1], in [2], in assay [8] and in assay [4] was inactive. In addition, the activity change, positive = activation in assay [10] is 13.6%. The Potency result in assay [5] and in assay [6] was “inactive” in each case.
For `Nc1ccn(C2CO[C@H](CO)O2)c(=O)n1` (some centres undefined), the result in assay [1], in [2], in assay [8] and in [4] was inactive. Besides, the activity change, positive = activation in [10] is 0.852% [at 42.5 µM]. In addition, the Potency entry in [5] is “inactive”. For the same compound, the Potency in [6] is 16.9 µM (active).
Regarding `CC(C)(O)c1ccccc1`, the Potency result in assay [7], in assay [3], in [9], in [5] and in assay [6] was “inactive” in each case. Besides, the outcome in [2], in assay [8] and in [4] was inactive.
Turning to `NS(=O)(=O)c1cc2c(cc1Cl)NC(CSCc1ccccc1)=NS2(=O)=O`, the compound was classed as inactive in assay [1], in [2] and in assay [4]. Further, the Potency entry in [3] and in assay [5] was “inactive” in each case.
For `c1cc(CN2CCCCC2)cc(OCCCNc2nc3ccccc3s2)c1`, the result in assay [1], in [2] and in assay [8] was inactive. In assay [10], the activity change, positive = activation was -31.8% [at 42.5 µM]. Further, in assay [5], the Potency was 9.52 µM (active). Further, the Potency entry in assay [6] is “inactive”.
`CCCC(=O)O[C@]1(C(=O)CCl)[C@@H](C)C[C@H]2[C@@H]3CCC4=CC(=O)C=C[C@]4(C)[C@@]3(F)C(=O)C[C@@]21C`: the outcome in [1] and in [4] was inactive. For the same compound, the Potency result in assay [3] and in [5] was “inactive” in each case.
For the compound `CN1[C@@H]2CC[C@H]1CC(NC(=O)n1c(=O)[nH]c3ccccc31)C2` (some centres undefined), the Potency entry in [7], in assay [3], in [5] and in [6] was “inactive” throughout. The compound was called inactive in [2], in assay [8] and in assay [4]. Further, the activity change, positive = activation in [10] was 7.7% [at 42.5 µM].
`CCN1CCCC(OC(=O)C(c2ccccc2)c2ccccc2)C1` (centres undefined): the compound was called inactive in assay [1], in [2] and in [4]. Further, the Potency result in assay [3], in assay [5] and in assay [6] was “inactive” throughout.
Turning to `CC12CCC(CC1=O)C2(C)C` (centres undefined), the outcome in assay [1], in [8] and in assay [4] was inactive. Also, the Potency result in [3], in assay [5] and in [6] was “inactive” throughout. Moreover, the activity change, positive = activation in assay [10] is 2.86%.
For the compound `CC(C)(O)C(=O)c1ccc(OCCO)cc1`, the Potency entry in [7], in [3], in assay [5] and in [6] was “inactive” in each case. The call in assay [2], in [8] and in assay [4] was inactive.
Take `COC(=O)C1=C(C)NC(C)=C(C(=O)OCC(C)=O)C1c1ccccc1[N+](=O)[O-]` (centres undefined): the Potency entry in assay [7], in assay [3], in [5] and in assay [6] was “inactive” in each case. For the same compound, the result in assay [2], in assay [8] and in assay [4] was inactive. In addition, the activity change, positive = activation in assay [10] is -8.69% [at 42.5 µM].
`CC(O)CN(CCCN(C)C)CCCN(C)C` (centres undefined): the Potency entry in assay [7], in assay [3], in assay [5] and in [6] was “inactive” in each case. Moreover, the call in assay [2], in [8] and in assay [4] was inactive.
For the compound `Nc1[nH]c(=O)ncc1F`, the Potency result in assay [7], in assay [9], in assay [5] and in assay [6] was “inactive” in each case. Moreover, the outcome in assay [2] and in assay [4] was inactive. For the same compound, the activity change, positive = activation in [10] was -0.92% [at 42.5 µM].
Turning to `COc1cc(C(=O)N2CCOCC2)cc(OC)c1OC`, the outcome in [2], in assay [8] and in [4] was inactive. In addition, the Potency result in [3], in assay [5] and in assay [6] was “inactive” in each case.
Take `CCC(C)OC(=O)N1CCCCC1CCO` (centres undefined): the Potency entry in assay [7], in assay [3], in assay [9], in [5] and in assay [6] was “inactive” in each case. The result in [8] and in [4] was inactive. The activity change, positive = activation in assay [10] is 2.44%.
As to `Cc1ccc(Nc2ccc(O)c3c2C(=O)c2ccccc2C3=O)cc1`, the Potency entry in assay [7] and in [5] was “inactive” each time. Also, the result in [2], in assay [8] and in assay [4] was inactive.
Take `O=C1C(CCS(=O)c2ccccc2)C(=O)N(c2ccccc2)N1c1ccccc1` (centres undefined): the Potency entry in assay [7], in [3], in [5] and in assay [6] was “inactive” in each case. Moreover, the compound was classed as inactive in assay [2] and in assay [4].
Take `CCOC(=O)Cn1c(=O)sc2cccc(Cl)c21`: the compound was called inactive in [2] and in assay [8]. The Potency result in assay [3], in assay [9] and in assay [5] was “inactive” in each case. For the same compound, in assay [10], the activity change, positive = activation was -12%.
`COc1cc(C)cc(O)c1`: the Potency entry in assay [7], in [3], in assay [5] and in assay [6] was “inactive” in each case. In addition, the call in assay [2], in assay [8] and in [4] was inactive.
With `O=C(O)Cc1cc(I)c(Oc2cc(I)c(O)c(I)c2)c(I)c1`, the Potency in [7] is 24.1 µM (active). Also, the compound was called inactive in assay [4]. Also, the Potency entry in assay [5] and in assay [6] was “inactive” in each case.
With `C1C2OC2C2C1C1CC2C2OC12` (centres undefined), the Potency entry in [7], in assay [5] and in assay [6] was “inactive” each time. Further, the outcome in assay [8] and in assay [4] was inactive.
